Data from ChEMBL document CHEMBL1961873, “Compounds: GSK PKIS; Assays: Nanosyn kinase panel” (2012).

What was measured:
[1] = target: Protein kinase C gamma type (Homo sapiens) (UniProt P05129); details: at 1 µM;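 also: each value is an averaged percent inhibition of the enzyme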
[2] = target: T1, Protein kinase C iota type (Homo sapiens) (UniProt P41743); details: at 0.1 µM
T1 sequence (whole entry): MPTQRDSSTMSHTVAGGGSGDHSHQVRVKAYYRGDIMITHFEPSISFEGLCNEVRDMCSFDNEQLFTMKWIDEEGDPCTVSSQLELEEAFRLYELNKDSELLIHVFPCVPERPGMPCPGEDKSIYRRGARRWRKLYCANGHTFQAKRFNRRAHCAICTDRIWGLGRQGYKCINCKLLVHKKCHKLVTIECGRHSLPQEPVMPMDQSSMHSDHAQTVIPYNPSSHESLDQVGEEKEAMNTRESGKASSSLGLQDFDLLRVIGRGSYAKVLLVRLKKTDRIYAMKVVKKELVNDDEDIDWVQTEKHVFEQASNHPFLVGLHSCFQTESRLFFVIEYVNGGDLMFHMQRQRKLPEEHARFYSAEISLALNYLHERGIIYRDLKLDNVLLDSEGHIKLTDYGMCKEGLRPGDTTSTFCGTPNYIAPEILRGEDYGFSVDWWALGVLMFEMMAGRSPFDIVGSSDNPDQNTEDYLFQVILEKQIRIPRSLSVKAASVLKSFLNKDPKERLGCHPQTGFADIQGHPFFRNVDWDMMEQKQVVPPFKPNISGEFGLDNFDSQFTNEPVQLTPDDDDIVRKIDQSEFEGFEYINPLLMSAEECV

[3] = target: T1, Protein kinase C iota type (Homo sapiens); details: at 1 µM
[4] = target: Protein kinase C theta type (Homo sapiens) (UniProt Q04759); details: at 0.1 µM
Chain of Protein kinase C theta type (Homo sapiens) (Q04759 whole entry, looked up): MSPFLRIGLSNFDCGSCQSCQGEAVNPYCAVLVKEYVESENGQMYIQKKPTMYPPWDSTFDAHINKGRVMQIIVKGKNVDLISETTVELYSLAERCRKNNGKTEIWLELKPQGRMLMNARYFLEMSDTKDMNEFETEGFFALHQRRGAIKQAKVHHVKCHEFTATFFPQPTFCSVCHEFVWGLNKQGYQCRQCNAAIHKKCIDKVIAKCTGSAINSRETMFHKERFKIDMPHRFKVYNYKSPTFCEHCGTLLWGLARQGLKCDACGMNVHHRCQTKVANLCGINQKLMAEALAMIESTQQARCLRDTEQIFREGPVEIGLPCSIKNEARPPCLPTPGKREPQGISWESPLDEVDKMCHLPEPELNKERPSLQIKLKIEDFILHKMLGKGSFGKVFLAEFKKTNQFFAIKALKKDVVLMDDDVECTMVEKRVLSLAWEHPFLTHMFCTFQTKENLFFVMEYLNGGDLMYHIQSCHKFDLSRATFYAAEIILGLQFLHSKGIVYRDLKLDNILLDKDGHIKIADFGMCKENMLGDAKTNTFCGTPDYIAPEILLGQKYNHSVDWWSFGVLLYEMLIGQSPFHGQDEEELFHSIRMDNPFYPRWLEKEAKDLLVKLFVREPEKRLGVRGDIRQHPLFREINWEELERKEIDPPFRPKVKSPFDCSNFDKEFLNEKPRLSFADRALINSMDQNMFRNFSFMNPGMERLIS

[5] = target: Protein kinase C theta type (Homo sapiens) (UniProt Q04759); details: at 1 µM
[6] = target: Protein kinase C beta type (Homo sapiens) (UniProt P05771); details: at 0.1 µM
Chain of Protein kinase C beta type (Homo sapiens) (P05771 2-671 limits assumed): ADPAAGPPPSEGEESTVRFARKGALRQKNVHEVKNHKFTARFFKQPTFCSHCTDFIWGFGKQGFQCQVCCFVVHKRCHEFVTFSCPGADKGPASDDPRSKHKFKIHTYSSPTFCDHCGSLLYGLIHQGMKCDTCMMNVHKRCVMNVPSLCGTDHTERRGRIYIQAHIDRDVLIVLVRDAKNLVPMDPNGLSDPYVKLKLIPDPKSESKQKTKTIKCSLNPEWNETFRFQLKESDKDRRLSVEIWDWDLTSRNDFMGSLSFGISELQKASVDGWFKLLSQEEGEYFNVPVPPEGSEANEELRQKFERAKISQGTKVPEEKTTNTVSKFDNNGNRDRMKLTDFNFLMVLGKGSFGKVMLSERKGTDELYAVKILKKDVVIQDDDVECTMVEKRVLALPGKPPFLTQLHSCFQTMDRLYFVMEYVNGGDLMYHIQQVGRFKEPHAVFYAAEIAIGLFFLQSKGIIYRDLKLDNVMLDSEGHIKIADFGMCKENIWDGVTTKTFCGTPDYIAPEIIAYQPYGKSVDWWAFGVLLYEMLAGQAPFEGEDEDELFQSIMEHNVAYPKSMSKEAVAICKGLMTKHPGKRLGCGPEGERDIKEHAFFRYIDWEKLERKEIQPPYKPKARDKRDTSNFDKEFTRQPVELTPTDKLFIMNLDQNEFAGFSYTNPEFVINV

[7] = target: Protein kinase C beta type (Homo sapiens) (UniProt P05771); details: at 1 µM
[8] = target: T2, Serine/threonine-protein kinase D1 (Homo sapiens) (UniProt Q15139); details: at 0.1 µM
T2 sequence (whole entry): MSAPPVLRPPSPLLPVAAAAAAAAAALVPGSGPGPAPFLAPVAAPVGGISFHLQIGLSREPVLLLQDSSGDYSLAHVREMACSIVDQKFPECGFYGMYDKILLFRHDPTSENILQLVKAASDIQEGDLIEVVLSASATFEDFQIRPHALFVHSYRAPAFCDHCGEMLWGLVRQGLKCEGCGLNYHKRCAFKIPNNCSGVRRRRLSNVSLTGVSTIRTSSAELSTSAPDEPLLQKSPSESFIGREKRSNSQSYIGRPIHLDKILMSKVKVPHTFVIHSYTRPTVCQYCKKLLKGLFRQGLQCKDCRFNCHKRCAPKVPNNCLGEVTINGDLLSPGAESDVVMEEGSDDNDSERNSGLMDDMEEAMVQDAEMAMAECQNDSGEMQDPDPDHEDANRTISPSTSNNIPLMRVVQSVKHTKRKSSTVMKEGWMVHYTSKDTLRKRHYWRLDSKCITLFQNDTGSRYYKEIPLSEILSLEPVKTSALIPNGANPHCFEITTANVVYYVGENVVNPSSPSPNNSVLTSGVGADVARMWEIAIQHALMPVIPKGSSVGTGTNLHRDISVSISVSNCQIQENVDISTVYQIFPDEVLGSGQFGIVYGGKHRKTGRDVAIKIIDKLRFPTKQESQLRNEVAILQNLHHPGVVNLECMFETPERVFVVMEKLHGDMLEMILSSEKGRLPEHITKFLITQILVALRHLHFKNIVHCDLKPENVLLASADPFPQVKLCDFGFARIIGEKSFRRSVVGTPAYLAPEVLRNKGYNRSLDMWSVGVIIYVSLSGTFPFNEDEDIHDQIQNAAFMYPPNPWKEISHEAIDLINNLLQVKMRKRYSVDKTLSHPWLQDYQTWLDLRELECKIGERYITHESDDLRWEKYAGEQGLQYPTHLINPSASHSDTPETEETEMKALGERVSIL

[9] = target: T2, Serine/threonine-protein kinase D1 (Homo sapiens); details: at 1 µM
[10] = target: T3, Serine/threonine-protein kinase D2 (Homo sapiens) (UniProt Q9BZL6); details: at 0.1 µM
T3 sequence (whole entry): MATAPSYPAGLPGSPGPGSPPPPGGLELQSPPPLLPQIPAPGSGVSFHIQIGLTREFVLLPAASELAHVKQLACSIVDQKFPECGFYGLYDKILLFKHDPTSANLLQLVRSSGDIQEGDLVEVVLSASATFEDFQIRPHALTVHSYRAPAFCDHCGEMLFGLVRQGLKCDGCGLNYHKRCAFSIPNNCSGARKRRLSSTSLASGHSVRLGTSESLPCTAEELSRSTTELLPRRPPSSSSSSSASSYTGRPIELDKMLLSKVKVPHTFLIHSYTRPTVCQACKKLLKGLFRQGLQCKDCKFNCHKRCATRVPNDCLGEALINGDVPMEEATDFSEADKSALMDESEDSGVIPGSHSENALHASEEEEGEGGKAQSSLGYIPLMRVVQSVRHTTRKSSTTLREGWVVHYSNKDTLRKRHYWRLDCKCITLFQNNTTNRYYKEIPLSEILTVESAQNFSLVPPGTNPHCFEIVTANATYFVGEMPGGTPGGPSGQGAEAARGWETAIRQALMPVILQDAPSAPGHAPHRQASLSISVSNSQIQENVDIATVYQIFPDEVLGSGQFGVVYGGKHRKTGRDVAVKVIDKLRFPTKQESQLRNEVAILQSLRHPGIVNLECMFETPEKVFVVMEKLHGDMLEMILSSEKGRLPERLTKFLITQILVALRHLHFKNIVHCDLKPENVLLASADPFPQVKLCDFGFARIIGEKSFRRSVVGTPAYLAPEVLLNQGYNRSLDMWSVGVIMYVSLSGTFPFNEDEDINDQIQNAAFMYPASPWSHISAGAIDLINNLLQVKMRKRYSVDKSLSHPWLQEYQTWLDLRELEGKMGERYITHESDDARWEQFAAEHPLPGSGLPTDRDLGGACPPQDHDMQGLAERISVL

[11] = target: T3, Serine/threonine-protein kinase D2 (Homo sapiens); details: at 1 µM
[12] = target: T4, Serine/threonine-protein kinase D3 (Homo sapiens) (UniProt O94806); details: at 0.1 µM
T4 sequence (whole entry): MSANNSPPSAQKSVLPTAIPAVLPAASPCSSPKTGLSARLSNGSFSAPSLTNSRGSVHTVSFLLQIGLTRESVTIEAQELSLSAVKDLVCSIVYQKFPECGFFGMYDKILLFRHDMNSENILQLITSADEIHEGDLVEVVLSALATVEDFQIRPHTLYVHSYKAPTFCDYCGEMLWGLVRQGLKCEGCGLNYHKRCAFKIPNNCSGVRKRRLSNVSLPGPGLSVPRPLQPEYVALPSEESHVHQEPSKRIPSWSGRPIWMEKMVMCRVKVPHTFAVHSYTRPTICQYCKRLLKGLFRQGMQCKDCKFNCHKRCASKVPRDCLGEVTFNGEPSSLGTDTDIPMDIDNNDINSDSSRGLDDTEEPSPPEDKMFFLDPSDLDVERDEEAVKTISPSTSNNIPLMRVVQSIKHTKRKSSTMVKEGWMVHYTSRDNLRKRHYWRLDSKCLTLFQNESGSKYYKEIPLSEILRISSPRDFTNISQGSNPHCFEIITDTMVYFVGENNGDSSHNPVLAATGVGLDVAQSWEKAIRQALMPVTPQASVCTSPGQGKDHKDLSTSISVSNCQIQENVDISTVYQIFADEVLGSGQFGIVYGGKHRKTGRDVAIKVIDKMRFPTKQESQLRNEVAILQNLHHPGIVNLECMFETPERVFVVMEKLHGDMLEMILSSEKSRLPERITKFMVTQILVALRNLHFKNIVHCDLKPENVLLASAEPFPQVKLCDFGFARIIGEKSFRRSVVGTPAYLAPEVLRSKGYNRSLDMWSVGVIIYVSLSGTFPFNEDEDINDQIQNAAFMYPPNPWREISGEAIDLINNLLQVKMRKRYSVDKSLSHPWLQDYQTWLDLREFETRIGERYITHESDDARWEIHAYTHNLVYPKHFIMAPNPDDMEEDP

[13] = target: T4, Serine/threonine-protein kinase D3 (Homo sapiens); details: at 1 µM
[14] = target: T5, cGMP-dependent protein kinase 1 (Homo sapiens) (UniProt Q13976); details: at 0.1 µM
T5 sequence (whole entry): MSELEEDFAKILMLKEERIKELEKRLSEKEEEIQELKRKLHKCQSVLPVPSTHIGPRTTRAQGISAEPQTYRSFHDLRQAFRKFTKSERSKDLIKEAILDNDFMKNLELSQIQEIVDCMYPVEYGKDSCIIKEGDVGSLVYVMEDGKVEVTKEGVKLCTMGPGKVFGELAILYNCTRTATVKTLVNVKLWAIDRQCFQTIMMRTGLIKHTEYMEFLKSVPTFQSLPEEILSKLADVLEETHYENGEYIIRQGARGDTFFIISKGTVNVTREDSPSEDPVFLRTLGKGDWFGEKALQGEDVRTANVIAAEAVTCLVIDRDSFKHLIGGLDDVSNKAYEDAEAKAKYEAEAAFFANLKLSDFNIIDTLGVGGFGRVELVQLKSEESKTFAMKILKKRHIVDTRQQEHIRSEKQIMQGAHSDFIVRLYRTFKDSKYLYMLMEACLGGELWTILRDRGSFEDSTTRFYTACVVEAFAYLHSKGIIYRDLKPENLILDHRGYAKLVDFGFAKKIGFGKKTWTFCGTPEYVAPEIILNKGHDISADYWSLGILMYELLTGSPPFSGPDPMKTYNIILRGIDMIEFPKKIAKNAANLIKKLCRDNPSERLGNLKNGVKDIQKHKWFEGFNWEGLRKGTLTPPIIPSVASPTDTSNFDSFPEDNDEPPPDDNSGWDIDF

[15] = target: T5, cGMP-dependent protein kinase 1 (Homo sapiens); details: at 1 µM
[16] = target: T6, cGMP-dependent protein kinase 2 (Homo sapiens) (UniProt Q13237); details: at 0.1 µM
T6 sequence (whole entry): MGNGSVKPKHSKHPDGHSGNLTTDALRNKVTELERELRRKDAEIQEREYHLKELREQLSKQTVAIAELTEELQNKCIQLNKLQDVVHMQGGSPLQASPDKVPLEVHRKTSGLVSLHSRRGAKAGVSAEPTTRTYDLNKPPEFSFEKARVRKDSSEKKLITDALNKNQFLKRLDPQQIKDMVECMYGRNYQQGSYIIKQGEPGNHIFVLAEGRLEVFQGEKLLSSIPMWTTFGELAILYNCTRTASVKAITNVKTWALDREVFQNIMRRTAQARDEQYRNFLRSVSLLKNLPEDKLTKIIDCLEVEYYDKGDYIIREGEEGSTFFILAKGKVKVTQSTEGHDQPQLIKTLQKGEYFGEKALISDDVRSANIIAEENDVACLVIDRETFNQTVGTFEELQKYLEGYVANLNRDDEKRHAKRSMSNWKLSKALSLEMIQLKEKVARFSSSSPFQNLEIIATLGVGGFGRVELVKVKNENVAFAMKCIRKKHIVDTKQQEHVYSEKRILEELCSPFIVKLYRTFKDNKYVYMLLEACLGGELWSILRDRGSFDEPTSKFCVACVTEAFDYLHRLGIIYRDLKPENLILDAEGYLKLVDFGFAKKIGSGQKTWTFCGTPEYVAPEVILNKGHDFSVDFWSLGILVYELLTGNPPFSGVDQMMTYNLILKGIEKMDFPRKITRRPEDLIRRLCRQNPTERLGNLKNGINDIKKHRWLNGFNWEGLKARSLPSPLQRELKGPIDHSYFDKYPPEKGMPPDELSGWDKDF

[17] = target: T6, cGMP-dependent protein kinase 2 (Homo sapiens); details: at 1 µM
[18] = target: T7, cAMP-dependent protein kinase catalytic subunit PRKX (Homo sapiens) (UniProt P51817); details: at 0.1 µM
T7 sequence (whole entry): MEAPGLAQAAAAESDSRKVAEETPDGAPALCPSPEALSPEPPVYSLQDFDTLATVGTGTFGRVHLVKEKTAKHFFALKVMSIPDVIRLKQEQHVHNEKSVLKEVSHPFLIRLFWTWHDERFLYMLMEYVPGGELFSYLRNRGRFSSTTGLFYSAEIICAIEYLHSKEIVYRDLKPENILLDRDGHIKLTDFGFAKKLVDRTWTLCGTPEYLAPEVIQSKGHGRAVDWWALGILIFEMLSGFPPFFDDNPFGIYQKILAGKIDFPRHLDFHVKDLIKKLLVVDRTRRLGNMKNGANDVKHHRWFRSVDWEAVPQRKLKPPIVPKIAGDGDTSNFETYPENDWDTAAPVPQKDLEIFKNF

[19] = target: T7, cAMP-dependent protein kinase catalytic subunit PRKX (Homo sapiens); details: at 1 µM
[20] = target: Rho-associated protein kinase 1 (Homo sapiens) (UniProt Q13464); details: at 0.1 µM;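 also: values are mean percent inhibition of ROCK1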
Chain of Rho-associated protein kinase 1 (Homo sapiens) (Q13464 2-1354 limits assumed): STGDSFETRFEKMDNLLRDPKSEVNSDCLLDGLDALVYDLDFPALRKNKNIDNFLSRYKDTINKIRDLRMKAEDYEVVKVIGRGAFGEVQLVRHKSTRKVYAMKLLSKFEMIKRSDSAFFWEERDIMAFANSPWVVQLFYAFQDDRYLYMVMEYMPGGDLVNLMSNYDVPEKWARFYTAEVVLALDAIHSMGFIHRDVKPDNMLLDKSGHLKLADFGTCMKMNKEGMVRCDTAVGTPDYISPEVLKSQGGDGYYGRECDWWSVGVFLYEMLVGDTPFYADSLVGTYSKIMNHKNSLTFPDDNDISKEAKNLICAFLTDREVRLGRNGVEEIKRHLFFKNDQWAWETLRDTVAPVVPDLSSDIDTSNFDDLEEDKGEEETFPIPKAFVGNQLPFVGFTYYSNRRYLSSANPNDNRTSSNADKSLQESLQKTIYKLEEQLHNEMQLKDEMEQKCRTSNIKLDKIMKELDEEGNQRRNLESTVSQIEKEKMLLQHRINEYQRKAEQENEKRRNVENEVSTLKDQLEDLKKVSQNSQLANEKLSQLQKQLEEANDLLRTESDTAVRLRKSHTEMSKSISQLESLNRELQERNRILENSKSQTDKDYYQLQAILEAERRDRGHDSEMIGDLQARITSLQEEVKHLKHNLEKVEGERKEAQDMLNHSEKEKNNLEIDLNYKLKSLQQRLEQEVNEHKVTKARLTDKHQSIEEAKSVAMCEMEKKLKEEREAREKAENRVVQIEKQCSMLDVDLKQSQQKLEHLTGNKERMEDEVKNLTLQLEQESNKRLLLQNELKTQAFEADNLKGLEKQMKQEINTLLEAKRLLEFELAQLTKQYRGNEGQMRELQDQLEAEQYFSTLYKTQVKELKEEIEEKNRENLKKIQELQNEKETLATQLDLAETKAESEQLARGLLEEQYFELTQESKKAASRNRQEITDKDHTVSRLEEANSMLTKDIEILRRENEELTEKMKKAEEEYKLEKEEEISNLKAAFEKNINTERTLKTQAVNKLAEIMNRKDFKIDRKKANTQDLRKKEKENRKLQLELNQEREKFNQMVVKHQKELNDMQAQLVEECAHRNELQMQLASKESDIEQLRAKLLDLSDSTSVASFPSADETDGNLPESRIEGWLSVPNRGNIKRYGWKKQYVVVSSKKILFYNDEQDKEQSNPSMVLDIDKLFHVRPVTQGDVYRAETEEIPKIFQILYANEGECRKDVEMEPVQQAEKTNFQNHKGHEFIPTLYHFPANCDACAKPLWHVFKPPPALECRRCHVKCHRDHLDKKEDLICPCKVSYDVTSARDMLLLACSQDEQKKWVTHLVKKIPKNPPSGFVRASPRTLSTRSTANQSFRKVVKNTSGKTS

SMILES | inhibition [1] | inhibition [2] | inhibition [3] | inhibition [4] | inhibition [5] | inhibition [6] | inhibition [7] | inhibition [8] | inhibition [9] | inhibition [10] | inhibition [11] | inhibition [12] | inhibition [13] | inhibition [14] | inhibition [15] | inhibition [16] | inhibition [17] | inhibition [18] | inhibition [19] | inhibition [20]
O=C1Nc2ccc(-c3cccnc3)cc2C1=Cc1cc(Br)c(O)c(Br)c1 | 6.29% | 1.6% | 3.35% | 1.77% | 2.57% | 0.86% | 1.44% | 2.94% | 4.25% | 3.88% | 4.38% | 4.62% | 5.23% | 4.28% | 11% | 2.46% | 4.63% | 1.55% | -0.22% | 1.68%
COc1cccc(-n2ncc3c(N/N=C/c4ccc(S(C)(=O)=O)cc4)ncnc32)c1 | 3.18% | 2.06% | 0.98% | -0.11% | 1.19% | 2.19% | 13.3% | -2.12% | -1.45% | -2.64% | -2.8% | -6.98% | -2.38% | 1.11% | 1.69% | 1.59% | 1.79% | 1.68% | 1.61% | 0.21%
